The panel holds about 83,000 compounds, 20% with a hit somewhere; the sample as a whole holds those more often.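 Cells were grown in 96-well plates and exposed to the test compound at a single concentration for 48 hours; results are reported as percent growth, with values below 10 considered active.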 Active and inactive are the calls of the source.
tested on: SNB-19 CNS; assay: NCI-60 one-dose screen, 48 h (100 = growth as untreated, 0 = no growth, -100 = all killed); settings: 10 µM unless noted

SMILES | growth
C#CC(OC(=O)N(C)C)(c1ccccc1)c1ccc(F)cc1 (stereo unspecified) | 120% (inactive)
CC(C)c1ccc(C(=O)Nc2sc3c(c2C#N)CCC(=O)C3)cc1 | 11.4% (inactive)
c1coc2occoc=2o1 | 107% (inactive)
Cc1cc(SC#N)ncn1 | 103% (inactive)
Cc1ccc(NCCN2CCCCC2)c2c(=O)c3ccccc3sc12 | 36% (inactive)
O=C(NCCCNC(=O)OCc1ccc2cccc(O)c2n1)OCc1ccc2cccc(O)c2n1 | 54.6% (inactive)
O=[N+]([O-])c1ccc(O)c(-c2nc3ccccc3s2)c1 | 64.1% (inactive)
COc1ccc(C(=O)CSc2nccc(Nc3ccc(C(=O)O)cc3)n2)cc1 | 101% (inactive)
C=C(C)[C@@H]1CC[C@]2(C(=O)NCCNCCNC(=O)OC(C)(C)C)CC[C@]3(C)[C@H](CC[C@@H]4[C@@]5(C)CCC(=O)C(C)(C)[C@@H]5CC[C@]43C)[C@@H]12 | 47.8% [100 µM] (inactive)
Cc1ccc(-c2cn(C/C=C3\C=CN(S(=O)(=O)c4ccccc4)CC3)nn2)cc1 | 93% (inactive)
CC1(C)CC[C@]23CC[C@]4(C)[C@H](CC[C@@H]5[C@@]6(C)C/C(=C/c7ccncc7)C(=O)C(C)(C)[C@@H]6CC[C@]54C)[C@H]2[C@H]1OC3=O | 17.3% [100 µM] (inactive)
CCN(CC)CCCOc1ccc2c(c1)O/C(=C\c1cccc(OC)c1)C2=O | 92.6% (inactive)
CC1Cc2c(Cl)ncnc2N(C)c2ccc(O)cc21 (stereo unspecified) | 44.4% (inactive)
CSc1cccc([N+](=O)[O-])c1 | 110% (inactive)
CSc1nc(=S)c2nc(SC)n(-c3ccccc3)c2[nH]1 | 100% (inactive)
O=c1[nH]cnc2c1ccn2C1OC(CO)C(O)C1O (stereo unspecified) | 78.3% (inactive)
COc1ccc(N(c2nc(-c3ccc([N+](=O)[O-])cc3)cs2)C(C)C)cc1 | 89.9% (inactive)
COc1cc(NN=C(c2ccc(O)cc2)c2ccc(O)cc2)c([N+](=O)[O-])cc1[N+](=O)[O-] | -4.74% (active)
COc1ccc2nc3c(cc2c1)C(=O)CC(C(F)(F)F)C3 (stereo unspecified) | 50.3% (inactive)

SMILES | growth
CCOc1ccc(S(=O)(=O)Nc2ccc3c(c2)N(S(=O)(=O)CC)CCC3)cc1 | 80.4% (inactive)
O=C(Nc1ccc(C(=O)/C=C/c2ccc(N3CCOCC3)cc2)cc1)Nc1ccc([N+](=O)[O-])cc1 | 98.4% (inactive)
C=C(C)[C@@H]1CC[C@]2(C)[C@H](CC[C@@H]3[C@@H]([C@@](C)(O)CCC=C(C)C)CC[C@]32C)[C@@]1(C)CCC(=O)N1CCN(C)CC1 | -95.3% [100 µM] (active)
C=C(C)[C@@H]1CC[C@]2(COCCCN)CC[C@]3(C)[C@H](CC[C@@H]4[C@@](C)(CCCNCCCN)[C@H](C(=C)C)CC[C@]43C)[C@@H]12 | -60.1% [100 µM] (active)
COc1cc2c(cc1OCCCN1CCN(CCCOc3cc4c(cc3OC)C(=O)N3C[C@H](F)C[C@H]3C=N4)CC1)N=C[C@@H]1C[C@@H](F)CN1C2=O | 18.1% (inactive)
CC(C)c1ccc(/C=N/N=C(N)N)cc1 | 97.1% (inactive)
CCCCCCCCCCCCCCCCCCNC(=S)N/N=C/c1ccc(OC)c(OC)c1 | 94% (inactive)
C=C(C)[C@@H]1CC[C@]2(C)[C@H](CC[C@@H]3[C@@H]([C@@](C)(O)CCC=C(C)C)CC[C@]32C)[C@@]1(C)CCC(=O)O | -32.8% [100 µM] (active)
Cc1ccc(S(=O)(=O)Oc2ccc([N+](=O)[O-])cc2[N+](=O)[O-])cc1 | 110% (inactive)
C=CCCCCOc1ccccc1-c1cnc(OCCCCC=C)n1C | 91.1% (inactive)
Cc1ncc(C(=O)Nc2ccc(CN3CCN(C)CC3)c(C(F)(F)F)c2)cc1C#Cc1c(N)ncc2ccc(C#N)cc12 | 77.5% (inactive)
CCc1cccc(Cl)c1 | 104% (inactive)
Cc1ccc(S(=O)(=O)N/N=C2\CC3CCC2(C)C3(C)C)cc1 (stereo unspecified) | 98.1% (inactive)
COc1ccc(C(C(=O)O)c2ccc(OC)cc2)cc1 | 113% (inactive)
Fc1ccc(NC(=S)c2ccccc2)cc1 | 100% (inactive)
c1cc2ccc3cc2cc1CNCCN1CCNCc2ccc4ccc(cc4c2)CNCCN(CCNC3)CCNCc2ccc3ccc(cc3c2)CNCC1 | -7.68% (active)
Cn1cc(-c2nnc(-c3ccccc3)s2)c2cc(Br)cnc21 | 87.9% (inactive)
CCOc1ccc2sc(NS(=O)(=O)c3ccc(N)cc3)nc2c1 | 103% (inactive)
COc1ccc2c(c1)C(C)Cc1c(Cl)ncnc1N2C (stereo unspecified) | 27.7% (inactive)

tested on: U251 CNS; assay: as above; settings: 10 µM unless noted

SMILES | growth
C#CC(OC(=O)N(C)C)(c1ccccc1)c1ccc(F)cc1 (stereo unspecified) | 94.8% (inactive)
CC(C)c1ccc(C(=O)Nc2sc3c(c2C#N)CCC(=O)C3)cc1 | 15% (inactive)
c1coc2occoc=2o1 | 101% (inactive)
Cc1cc(SC#N)ncn1 | 103% (inactive)
Cc1ccc(NCCN2CCCCC2)c2c(=O)c3ccccc3sc12 | 21.1% (inactive)
O=C(NCCCNC(=O)OCc1ccc2cccc(O)c2n1)OCc1ccc2cccc(O)c2n1 | 39.8% (inactive)
O=[N+]([O-])c1ccc(O)c(-c2nc3ccccc3s2)c1 | 71.6% (inactive)
COc1ccc(C(=O)CSc2nccc(Nc3ccc(C(=O)O)cc3)n2)cc1 | 98% (inactive)
C=C(C)[C@@H]1CC[C@]2(C(=O)NCCNCCNC(=O)OC(C)(C)C)CC[C@]3(C)[C@H](CC[C@@H]4[C@@]5(C)CCC(=O)C(C)(C)[C@@H]5CC[C@]43C)[C@@H]12 | 27.9% [100 µM] (inactive)
Cc1ccc(-c2cn(C/C=C3\C=CN(S(=O)(=O)c4ccccc4)CC3)nn2)cc1 | 108% (inactive)
CC1(C)CC[C@]23CC[C@]4(C)[C@H](CC[C@@H]5[C@@]6(C)C/C(=C/c7ccncc7)C(=O)C(C)(C)[C@@H]6CC[C@]54C)[C@H]2[C@H]1OC3=O | 39.2% [100 µM] (inactive)
CCN(CC)CCCOc1ccc2c(c1)O/C(=C\c1cccc(OC)c1)C2=O | 76.7% (inactive)
CC1Cc2c(Cl)ncnc2N(C)c2ccc(O)cc21 (stereo unspecified) | 36% (inactive)
CSc1cccc([N+](=O)[O-])c1 | 109% (inactive)
CSc1nc(=S)c2nc(SC)n(-c3ccccc3)c2[nH]1 | 93.5% (inactive)
O=c1[nH]cnc2c1ccn2C1OC(CO)C(O)C1O (stereo unspecified) | 81.2% (inactive)
COc1ccc(N(c2nc(-c3ccc([N+](=O)[O-])cc3)cs2)C(C)C)cc1 | 90.3% (inactive)
COc1cc(NN=C(c2ccc(O)cc2)c2ccc(O)cc2)c([N+](=O)[O-])cc1[N+](=O)[O-] | 40.5% (inactive)
COc1ccc2nc3c(cc2c1)C(=O)CC(C(F)(F)F)C3 (stereo unspecified) | 84.7% (inactive)

SMILES | growth
CCOc1ccc(S(=O)(=O)Nc2ccc3c(c2)N(S(=O)(=O)CC)CCC3)cc1 | 61.8% (inactive)
O=C(Nc1ccc(C(=O)/C=C/c2ccc(N3CCOCC3)cc2)cc1)Nc1ccc([N+](=O)[O-])cc1 | 85.7% (inactive)
C=C(C)[C@@H]1CC[C@]2(C)[C@H](CC[C@@H]3[C@@H]([C@@](C)(O)CCC=C(C)C)CC[C@]32C)[C@@]1(C)CCC(=O)N1CCN(C)CC1 | -78.6% [100 µM] (active)
C=C(C)[C@@H]1CC[C@]2(COCCCN)CC[C@]3(C)[C@H](CC[C@@H]4[C@@](C)(CCCNCCCN)[C@H](C(=C)C)CC[C@]43C)[C@@H]12 | -51.5% [100 µM] (active)
COc1cc2c(cc1OCCCN1CCN(CCCOc3cc4c(cc3OC)C(=O)N3C[C@H](F)C[C@H]3C=N4)CC1)N=C[C@@H]1C[C@@H](F)CN1C2=O | 8.39% (active)
CC(C)c1ccc(/C=N/N=C(N)N)cc1 | 89.7% (inactive)
CCCCCCCCCCCCCCCCCCNC(=S)N/N=C/c1ccc(OC)c(OC)c1 | 90.1% (inactive)
C=C(C)[C@@H]1CC[C@]2(C)[C@H](CC[C@@H]3[C@@H]([C@@](C)(O)CCC=C(C)C)CC[C@]32C)[C@@]1(C)CCC(=O)O | -16.7% [100 µM] (active)
Cc1ccc(S(=O)(=O)Oc2ccc([N+](=O)[O-])cc2[N+](=O)[O-])cc1 | 94.4% (inactive)
C=CCCCCOc1ccccc1-c1cnc(OCCCCC=C)n1C | 68.6% (inactive)
Cc1ncc(C(=O)Nc2ccc(CN3CCN(C)CC3)c(C(F)(F)F)c2)cc1C#Cc1c(N)ncc2ccc(C#N)cc12 | 68.5% (inactive)
CCc1cccc(Cl)c1 | 105% (inactive)
Cc1ccc(S(=O)(=O)N/N=C2\CC3CCC2(C)C3(C)C)cc1 (stereo unspecified) | 96.1% (inactive)
COc1ccc(C(C(=O)O)c2ccc(OC)cc2)cc1 | 113% (inactive)
Fc1ccc(NC(=S)c2ccccc2)cc1 | 98.5% (inactive)
c1cc2ccc3cc2cc1CNCCN1CCNCc2ccc4ccc(cc4c2)CNCCN(CCNC3)CCNCc2ccc3ccc(cc3c2)CNCC1 | -4.66% (active)
Cn1cc(-c2nnc(-c3ccccc3)s2)c2cc(Br)cnc21 | 92% (inactive)
CCOc1ccc2sc(NS(=O)(=O)c3ccc(N)cc3)nc2c1 | 99.5% (inactive)
COc1ccc2c(c1)C(C)Cc1c(Cl)ncnc1N2C (stereo unspecified) | 15.5% (inactive)

Reference: PubChem BioAssay (NCI)
